About 83,000 compounds went through this panel and 20% of them were active in at least one assay; those are over-represented in the sample as a whole.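 Results are percent growth after 48 hours of single-concentration exposure. 100 means growth as in untreated cells, lower positive values show inhibition; negative values down to -100 show cell death.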 Unmarked numbers belong to inactive results. The calls were made as follows: active = growth percent below 10; inactive = the rest.
tested on: MDA-MB-468 breast; experiment: NCI-60 one-dose screen, 48 h (100 = growth as untreated, 0 = no growth, -100 = all killed); conditions: 10 µM unless noted

Row | SMILES | growth [%]
1 | CCOC(=O)NC(=S)n1oc(=O)c2ccccc21 | 106
2 | CCCCCCCCCCCCCCCCCc1nccn1CCO | 91.5
3 | CC(=O)Cc1nsc(NC(=O)c2cc(-c3cc(Cl)ccc3Cl)oc2C)n1 | 100
